# Results taken from the supplement of paper PMC3334620.
# Whole data set: some 33,000 sequences, median “E-score (-0.5 to 0.5)” near -0.054, cut for the highest 2% near 0.35. The sample holds the highest values, similar sequences and a random draw of the others, so the mix is not that of the screen.
# Target: T1, Stb5 (UniProt P38699)
# T1 sequence: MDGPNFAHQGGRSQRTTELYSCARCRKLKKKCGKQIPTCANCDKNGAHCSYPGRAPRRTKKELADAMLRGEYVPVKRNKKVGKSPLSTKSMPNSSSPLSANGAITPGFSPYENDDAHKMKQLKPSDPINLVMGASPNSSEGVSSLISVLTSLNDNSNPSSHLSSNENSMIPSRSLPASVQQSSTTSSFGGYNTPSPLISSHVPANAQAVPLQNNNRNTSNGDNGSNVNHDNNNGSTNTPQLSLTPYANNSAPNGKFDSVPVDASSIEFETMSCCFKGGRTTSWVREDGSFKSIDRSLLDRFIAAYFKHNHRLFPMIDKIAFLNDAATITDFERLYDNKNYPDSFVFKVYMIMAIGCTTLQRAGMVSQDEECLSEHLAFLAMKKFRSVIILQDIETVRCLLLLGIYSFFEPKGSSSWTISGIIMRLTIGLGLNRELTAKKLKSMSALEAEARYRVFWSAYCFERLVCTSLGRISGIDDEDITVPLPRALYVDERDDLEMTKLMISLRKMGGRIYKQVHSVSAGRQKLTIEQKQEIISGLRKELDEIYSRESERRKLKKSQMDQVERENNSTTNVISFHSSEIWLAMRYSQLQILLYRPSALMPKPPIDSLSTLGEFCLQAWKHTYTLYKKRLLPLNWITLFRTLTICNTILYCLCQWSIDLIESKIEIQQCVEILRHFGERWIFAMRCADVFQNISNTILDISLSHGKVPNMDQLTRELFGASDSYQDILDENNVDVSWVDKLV
# Test: PBM E-score (8-mer binding enrichment) (E-score (-0.5 to 0.5)); higher = stronger / more preferred TF binding
# Conditions: protein concentration: 200 nM; construct: GST-full length
# Procedure: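 Universal 'all 10-mer' protein binding microarrays (Agilent AMADID 015681) probed with GST-tagged S. cerevisiae TFs (full-length or DBD) made by in vitro transcription/translation (PURExpress), about 100-200 nM. Bound TF was detected with fluorescent anti-GST. Each ungapped 8-mer (which stands for itself and its reverse complement) is scored by the PBM enrichment score (E-score), a modified Wilcoxon-Mann-Whitney statistic from -0.5 to +0.5, computed with the Universal PBM Analysis Suite. Scale: above 0.35 generally sequence-specific binding.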
row,Sequence,PBM E-score
1,GACCATCA,0.0409
2,CGGACGTC,0.0917
3,CAGACACC,0.0808
4,AATGACCT,-0.0215
5,AACGCCGA,0.456
6,CACTGCAA,-0.139
7,GGTCGGCA,0.375
8,ATCACCAG,-0.0626
9,GCCGACGC,0.316
10,GACCTCTC,-0.126
11,AATGTCCG,0.438
12,GAGCGGGA,0.249
13,CGTACCGA,0.205
14,GCACCGCA,0.361
15,GAATGAAA,0.0556
16,ACATACCG,0.28
17,GGACTTAA,0.373
18,CTAGCGTC,0.0861
19,AGGTGTCA,0.12
20,CCGCATTA,0.243
21,CCCCGCCC,0.43
22,ACCGGGGG,0.286
23,GAGGCTGC,-0.213
24,ACGCCGTC,0.405
25,AATACCCT,-0.00882

row,Sequence,PBM E-score
1,GGCGGTAA,0.385
2,CCTTATCC,0.00435
3,AGGTTATA,-0.0254
4,GCCTAGTA,-0.0419
5,AACCCCCC,0.0126
6,AATTGATG,0.0383
7,ACTCCGAT,0.344
8,GCAGACGC,-0.0745
9,GGTCGCGA,-0.0386
10,CCCGCGGG,0.361
11,AAGACCGT,0.382
12,CGCAGACA,-0.0673
13,AAGTCCAT,0.0307
14,GACCGTTA,0.278
15,GGCTTCTA,-0.04
16,CAGTTCGG,0.206
17,CCACCTAA,-0.0966
18,CTCGCCGC,0.0978
19,CTAAGGCA,-0.101
20,ACCGGCGG,0.403
21,CGGCGTCA,0.384
22,CTCGGTGC,0.148
23,GGACCGCC,0.288
24,GCGGTGAC,0.358
25,GTCCTCAA,-0.137

row,Sequence,PBM E-score
1,CACCGGCG,0.417
2,AGACACCC,-0.231
3,GATCGGAA,0.133
4,ACACCGAA,0.386
5,AGTTGTAC,0.0567
6,GCCCCTAC,0.076
7,AGGTCCTA,0.0577
8,GCCAAGGA,-0.0748
9,AGCTTTAG,-0.226
10,GCATGAGC,-0.0601
11,ACTGGCGC,-0.0545
12,AATGTAGT,-0.128
13,GGCTCGAC,-0.113
14,AGCGGGAC,0.303
15,ATAAATCG,0.0618
16,CCGCGGTA,0.399
17,CGCATCAA,0.126
18,CCTGATCC,-0.125
19,GGGTCTCA,0.00241
20,TCACCGGA,0.343
21,CACACATC,-0.15
22,CTTCGGGA,0.131
23,CAGTTATG,0.143
24,ATAAACGA,0.0369
25,CCACCGGG,0.26

row,Sequence,PBM E-score
1,ATACCGAA,0.242
2,CATTCCCG,0.203
3,GCTTTAAC,-0.0801
4,GAAGCGGA,0.282
5,TACACCTA,-0.109
6,GGGTGCCA,-0.012
7,CATGCCGG,0.344
8,CTTTGACA,-0.135
9,AACCGTAG,-0.118
10,AGTCCGGC,0.38
11,AAAGATCG,-0.0774
12,GGCCGACA,0.327
13,AACCTCCC,-0.0946
14,ACAGAATC,-0.16
15,GAGATTGC,-0.0088
16,ATTGCCGC,0.351
17,GACCGCAA,0.248
18,CTCCGACA,0.366
19,ATATATCC,0.398
20,GCCCTTAC,-0.0337
21,ATAAATCC,0.382
22,AAAGTTTG,-0.169
23,CGGACACA,0.356
24,CCCTATAG,-0.104
25,AAATTGAC,0.0873

row,Sequence,PBM E-score
1,AAATCCGT,0.281
2,AACGGAGA,0.247
3,TGCCTTAA,-0.192
4,GCCGCACA,0.206
5,CAATAGCC,0.0314
6,AGCGGAAC,0.295
7,ACTCGGCA,0.00054
8,AACCGGAG,0.302
9,ACTTGAGC,-0.28
10,AGCGCCGC,0.41
11,GAGCCTCC,-0.123
12,ATAGCACG,-0.0126
13,CAAAATCG,-0.0979
14,GACCCCGC,0.391
15,TCCGGACA,0.259
16,AGCGGCAG,0.276
17,CCAATCTA,-0.0421
18,CCCGTCGG,0.435
19,GACCGGCC,0.29
20,ACCGCGGG,0.317
21,GATCGGGC,0.301
22,CTATACCC,0.229
23,AGCGATGA,0.0899
24,AGAATCTG,-0.0539
25,GCGGTGTA,0.421

row,Sequence,PBM E-score
1,CAGACCGG,0.272
2,TCCACCGA,0.176
3,ATCCGGAC,0.258
4,AAACAGAG,-0.197
5,CAAGAAGG,-0.193
6,ATACATGG,-0.155
7,CAACCCGC,0.169
8,AGCGCCGG,0.376
9,ACCTGAAA,-0.098
10,AGTTCCGA,0.374
11,AGACCGCT,0.345
12,AACCCGGG,0.262
13,TAGTCCGA,0.309
14,AATGCCAT,-0.0216
15,ATAACACG,-0.0233
16,CGCGGACA,0.315
17,ATTATACG,0.173
18,ATAACCCG,0.228
19,AGGTTTTA,0.0721
20,CCGATAGA,0.249
21,AACGGGGC,0.294
22,CGTTCCGA,0.00452
23,ACCCACGT,-0.257
24,AAACTTGT,-0.145
25,GCCCGCCC,0.271

row,Sequence,PBM E-score
1,AGGGGCGC,-0.0545
2,CACGGTGA,0.282
3,AACCGACA,0.181
4,AAAACACG,-0.0278
5,CATCTAGG,-0.139
6,AACACATA,-0.222
7,AAAGGACT,-0.0879
8,CCCCCAGG,-0.281
9,GTTATCTA,-0.00767
10,ACTGCTTG,-0.185
11,AACATCGC,0.0424
12,ACTGCCGC,0.311
13,AGGGCCCT,-0.173
14,CGTTACCA,-0.112
15,AAATACCG,0.432
16,TCGACAAA,-0.183
17,ACTCGGTA,-0.00538
18,ATAGCCGG,0.373
19,GTCCGCTA,0.374
20,ACTGGGGG,-0.28
21,AATGCCGA,0.419
22,CGGTATTA,0.472
